Experimental findings from PubChem BioAssay AID652017 (The Scripps Research Institute Molecular Screening Center, 2013) are described below.

The campaign covered roughly 370,000 compounds. About 3,800 (1%) were called active. No stated cut-off is given here; in the data, active means activation above about 7.8%; inactive means the rest. This excerpt belongs to a sample that is enriched for actives.

This test can be described thus: SMARCA2 (BRM) function activators, primary screen, cell-based, luminescence, high throughput (AID 652017).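 Further: 0% = vehicle wells and 100% = reference activator wells.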 As to conditions: MG213 cells, MMTV-luciferase reporter, dexamethasone, overnight; at 9.1 µM; hits give high values.
On to `C=C(C)C1CC23C(=O)C4(C(=O)c5ccccc5)C[C@@]5(C)CCC(CC2C1(C)C)(C4=O)C35OC` (some centres not stated), for which the activation was -5.25% (inactive).

For the compound `C=CCn1c(=O)c2ccccc2n2c(SCC(=O)N3CCCc4ccccc43)nnc12`, the activation was 1.43% (inactive).

Take `CCCNC(=O)Nc1ccc2c(c1)C(=O)N(C)[C@H]1CC[C@H](CC(=O)NCC3CCCCC3)O[C@@H]1CO2`: the activation is -2.38% (inactive).

In the case of `CCn1c(SCC(C)=O)nc2sc3c(c2c1=O)CCCC3`, the activation was -0.23% (inactive).

Turning to `CCOC(=O)Cc1cc(=O)[nH]c(/N=C(\N)Nc2ccc(OC)cc2)n1`, the activation was -2.87% (inactive).

For `O=C(c1cc(C2CCCCN2S(=O)(=O)c2ccccc2)on1)N1CCOCC1` (configuration not stated), the activation is -0.23% (inactive).

Consider `O=C(CSc1nc2ccccc2o1)N1CCN(c2ccc(Cl)cc2)CC1`, for which the activation was -2.94% (inactive).

As to `Cc1ccc(NC(=O)C(=O)NCc2ccc(/C=N/NC(=O)c3c(C)nc4cc(C)ccn34)o2)cc1`, the activation is -0.59% (inactive).

As for `COc1ccc(COCC(O)CN2CCC(C(N)=O)CC2)cc1` (configuration not stated), the activation was -2.59% (inactive).

In the case of `CCC(=O)Nc1ccc2c(c1)C(=O)N(C)[C@@H]1CC[C@@H](CC(=O)NCCc3ccccc3)O[C@H]1CO2`, the activation was -2.13% (inactive).

As for `COC(=O)[C@]12C[C@H](CC(=O)NCCCN3CCCC3=O)C(=O)N(CCc3ccc(OC)c(OC)c3)C1=C[C@H](COCc1ccccc1)O[C@@H]2C`, the activation is -2.89% (inactive).

Turning to `COc1ccnc(C(=O)N2CCC(Oc3cccnc3)CC2)c1`, the activation was 3.85% (inactive).

As to `CCOC(=O)CNC(=O)N(C)[C@H]1C[C@H]2c3[nH]c4c(-c5ccc6c(c5)OCO6)cccc4c3CCN2C(=O)[C@H]1[C@H](C)O`, the activation is -1.46% (inactive).

`O=C1NC[C@@H](CCCCN2CCN(CCc3ccc(O)cc3)C(=O)C2=O)N(CC2CCCCC2)C1=O`: the activation is 0.65% (inactive).

Regarding `N#Cc1ccc(OC[C@@H](O)CN2CCC(C(O)(c3ccccc3)c3ccccc3)CC2)c(F)c1`, the activation is 1.41% (inactive).

Turning to `COCCn1c(C)cc(C(=O)CSc2nc3ccccc3c(=O)n2C(C)COC)c1C` (configuration not stated), the activation is -2.97% (inactive).

Regarding `O=C(CSc1nnc(-c2ccccc2)n1Cc1ccco1)Nc1ccccc1-c1ccccc1`, the activation was -7.03% (inactive).

`COc1ccc(N2CCN(CCNS(=O)(=O)c3ccc([N+](=O)[O-])cc3)CC2)cc1`: the activation was -3.04% (inactive).

Turning to `O=C1/C(=C\c2ccc([N+](=O)[O-])cc2)CS(=O)(=O)C/C1=C/c1ccc([N+](=O)[O-])cc1`, the activation was 16.5% (active).

Turning to `CC(c1ccc(N)cc1)c1cn(C)c2ccccc12` (configuration not stated), the activation is 2.03% (inactive).

Take `COC(=O)[C@@]12CCCCC=C1N(CCc1ccc(Cl)cc1)C(=O)[C@H]2CC(=O)NCc1ccc(OC)c(OC)c1`: the activation is -0.41% (inactive).

`Cc1ccc(SCC(=O)NC(=O)NCc2ccco2)c(C)c1`: the activation is -0.59% (inactive).

As for `COc1ccc(-c2cc(-c3nnc(SCC(=O)Nc4cccc5ccccc45)n3N)[nH]n2)cc1`, the activation was -3.63% (inactive).

As for `CC(=O)Nc1ccc(Nc2c3ccccc3nc3ccccc23)cc1`, the activation was 8.59% (active).

For `COc1ccc(N(CC(=O)Nc2ccc(C)cc2C)S(=O)(=O)c2ccccc2[N+](=O)[O-])c(OC)c1`, the activation was -0.94% (inactive).

As for `Cc1cccc(C(=O)N2CCN(S(=O)(=O)N3CCCCC3)CC2)c1`, the activation is 3.31% (inactive).

For `CN(CCc1ccccc1)C(=O)Cn1nc(-c2ccccc2)ccc1=O`, the activation was -2.33% (inactive).

With `CC(C)(C)OC(=O)NCCc1ccccc1/C=C/S(=O)(=O)NCc1ccc(F)cc1`, the activation is -3.29% (inactive).

As for `COc1cccc(/C=C/C(=O)Nc2ccc3c(c2)OCCO3)c1`, the activation was 5.29% (inactive).

As for `O=S(=O)(Cc1nnnn1-c1ccccc1)c1ccccc1`, the activation is 3.47% (inactive).

For the compound `C[C@H]1CCC/C=C/C(=O)c2c(O)cc(O)cc2CC(=O)O1`, the activation is 6.88% (inactive).

As for `C1=C(CCNc2ncnc3c2cnn3-c2ccccc2)CCCC1`, the activation is 10.2% (active).

In the case of `CCNC(=S)N1CCN(c2ncccn2)CC1`, the activation was 8.35% (active).

For the compound `Cc1ccc(-c2nc3ccc(Cl)cn3c2Cc2ccccc2)cc1`, the activation was 10.1% (active).

With `CC(=O)c1sc(NC(=O)c2ccc(C)cc2)nc1C`, the activation was 9.69% (active).

In the case of `Cc1nc2ccccc2n1CC(=O)N/N=C/c1cccs1`, the activation was 0.43% (inactive).

Turning to `COc1ccc(S(=O)(=O)NC(=O)C2(C)CCN2C(=O)c2ccccc2CCc2ccccc2)cc1` (configuration not stated), the activation is -0.47% (inactive).

With `O=C(c1cc(-c2ccccc2O)on1)N1CCCC1`, the activation was 8.63% (active).

With `O=CNc1cc(-c2ccc(C(=O)N3CCOCC3)cc2)cn2c(-c3ccc(F)cc3)cnc12`, the activation was -2.13% (inactive).

Turning to `Cc1ccc(-n2c(SCC(=O)Nc3ccc(S(=O)(=O)Nc4nccs4)cc3)nnc2-c2ccncc2)cc1`, the activation is -0.03% (inactive).

As to `Cc1c(C(=O)NCCCc2ccccc2)cccc1[N+](=O)[O-]`, the activation is 8.08% (active).

On to `C[C@H](CO)N1C[C@H](C)[C@@H](CN(C)S(=O)(=O)c2ccc(F)cc2)Oc2ccc(NC(=O)CCC(F)(F)F)cc2C1=O`, for which the activation was 1.28% (inactive).

As for `Cc1nc(-c2nnc(SCC(=O)Nc3cc(C(F)(F)F)cc(C(F)(F)F)c3)n2C)cs1`, the activation is 8.28% (active).

On to `CC1(C)CC(=O)C=C(NCCCNC2CCCCC2)C1`, for which the activation was 10.6% (active).

For the compound `CC(C)c1ccc(NC(=S)NC2CC3C=CC2C3)cc1` (configuration not stated), the activation is 8.66% (active).

As to `CSc1ccc(/C=C/C(=O)NC23CC4CC(CC(C4)C2)C3)cc1`, the activation is 1.32% (inactive).

Take `COC(=O)[C@H](C(C)C)N1CCc2nnn(Cc3ccc(C)cc3)c2-c2ccccc2S1(=O)=O`: the activation was -3.89% (inactive).

Turning to `CC(C)N1CCCCC(NC(=O)C(C)(C)C)C1=O` (configuration not stated), the activation is 0.13% (inactive).

With `O=C(COC(=O)CNC(=O)c1ccco1)Nc1ccc(F)cc1`, the activation was -3.14% (inactive).

Regarding `O=C(CSc1nnc(-c2cccc(Cl)c2)n1Cc1ccco1)Nc1ccc(OCc2ccccc2)cc1`, the activation is -5.35% (inactive).

In the case of `CC(CCN1CCC(C(O)(c2ccccc2)c2ccccc2)CC1)Oc1ccc(Cl)cc1` (configuration not stated), the activation was -5.29% (inactive).

As for `CCC(c1ccc(NC(=O)OC(C)(C)C)cc1)c1cc(OC)cc(OC)c1` (configuration not stated), the activation was -2.7% (inactive).

On to `O=C(Cn1[nH]c(=O)c2ccccc2c1=O)Nc1cccc(-c2nnc3n2CCCCC3)c1`, for which the activation was -0.49% (inactive).

For `O=C(CSc1nc2ccccc2nc1N1CCCCC1)N1CCN(S(=O)(=O)c2cccc([N+](=O)[O-])c2)CC1`, the activation was 5.57% (inactive).

Take `CCN(CC)CCCNC(=O)Cn1cnc2sc(C)c(S(=O)(=O)N3CCN(c4ncccn4)CC3)c2c1=O`: the activation was -0.93% (inactive).

For `CN(C)CCNC(=O)C(C(=O)c1ccccc1)n1ccccc1=O` (configuration not stated), the activation is 2.29% (inactive).

On to `O=C(O)CN1c2cccc3cccc(c23)S1(=O)=O`, for which the activation is -0.74% (inactive).

Take `CC(C)NC(=O)C(=O)NCCN1CCN(S(=O)(=O)c2ccc(Cl)cc2)CC1`: the activation is -1.85% (inactive).

Regarding `CC(=O)n1cc([C@H]2C=C(C(=O)N3CCOCC3)O[C@@H](OCc3ccc(CO)cc3)C2)c2ccccc21`, the activation was -0.72% (inactive).

Consider `Cc1cc(C)c2nc3nc(C)cc(C)c3c(N)c2c1`, for which the activation is 22.7% (active).

Regarding `Cc1sc2ncnc(N3CCC(C(=O)Nc4nc5ccc(Cl)cc5s4)CC3)c2c1C`, the activation was 4.88% (inactive).

For `Cc1ccc(Nc2ccccc2N)cc1`, the activation is 0.3% (inactive).

As for `CC(c1c[nH]c2ccccc12)c1c(-c2ccccc2)n(C)c2ccccc12` (configuration not stated), the activation was -5.18% (inactive).

`Cc1ccc(-n2c(SCC(=O)Nc3ccc(S(=O)(=O)Nc4nccs4)cc3)nnc2-c2cccnc2)cc1`: the activation is -5.55% (inactive).

Take `Cc1nc(N=C(N)N)nc2c(C)cccc12`: the activation was 18.7% (active).

Turning to `CCCc1cc(=O)oc2c(C)c(OC(C)C(=O)NCC(O)c3ccccc3)ccc12` (configuration not stated), the activation is -0.91% (inactive).

In the case of `CCCCOCCCNC(=O)C[C@H]1C[C@@]2(C(=O)OC)C(=C[C@H](COCc3ccccc3)O[C@@H]2C)N(Cc2cccc3ccccc23)C1=O`, the activation is -2.77% (inactive).

Regarding `Cc1c(CCO)c(=O)n(-c2ccccc2)n1S(=O)(=O)c1ccc(F)cc1`, the activation was -2.63% (inactive).

Take `Cc1ccc(Nc2cc(C)nc3c(C)ccc([N+](=O)[O-])c23)cc1`: the activation was -1.39% (inactive).

As to `CCOC(=O)C1C(c2ccc(O)cc2)NC(=O)NC1(O)C(F)(F)F` (configuration not stated), the activation is -2.11% (inactive).

`C=CCN1[C@H](CC(C)C)COc2cccc(N3CCCC3)c2S1(=O)=O`: the activation is -1.47% (inactive).

Turning to `COC(=O)C1CN(Cc2ccc(F)cc2)CCS(=O)(=O)N1Cc1ccc(Cl)cc1` (configuration not stated), the activation is -2.03% (inactive).

As for `C=C(C)C#CC(Cc1ccccc1)NCC1CC1` (configuration not stated), the activation was -5.21% (inactive).

Turning to `CCCCCCNS(=O)(=O)c1ccccc1Br`, the activation is -0.14% (inactive).

Consider `Cc1cccc(NC(=S)N2CCC(c3nc4ccccc4s3)CC2)c1`, for which the activation was -2.82% (inactive).

Regarding `CCc1ccccc1NC(=O)CSc1nnc(-c2cccs2)o1`, the activation is 5.4% (inactive).

For `CC(OC(=O)c1cccnc1Cl)C(=O)NC1CCCCC1` (configuration not stated), the activation is -0.77% (inactive).

With `O=C(NCCS(=O)(=O)NCc1ccc(Cl)cc1)c1ccccc1`, the activation was -0.89% (inactive).

Take `O=S1(=O)c2ccc(N3CCN(Cc4ccccc4F)CC3)cc2Oc2ccccc2CN1Cc1cn(Cc2ccc(Cl)cc2)nn1`: the activation was 4.05% (inactive).

Take `COc1ccc(NC(=O)ON=C2c3ccccc3-c3ccccc32)cc1`: the activation was 3.56% (inactive).

On to `COC(=O)Cc1nnn2c1[C@H](C)[C@H](c1ccccc1[N+](=O)[O-])OCC2`, for which the activation is 9.58% (active).

For the compound `Cc1cc(C)n(C(=O)CCNC(=O)c2ccccc2Cl)n1`, the activation is 0.01% (inactive).

For `Cc1ccc(-n2cc3ccc([N+](=O)[O-])cc3n2)cc1`, the activation is 3.85% (inactive).

As for `CC(NCc1ccco1)C(=O)N1CCCCC1` (configuration not stated), the activation is -2.78% (inactive).

As to `COc1ccc(CN2CCOC2=O)cc1OC`, the activation was -2.13% (inactive).

With `COc1ccc(N2CCN(CCNS(=O)(=O)c3ccc(Cl)s3)CC2)cc1`, the activation is 0.84% (inactive).

Consider `CCc1ccc(NC2Nc3cc(C)nn3S2)cc1` (configuration not stated), for which the activation is 8.13% (active).

Take `O=S1(=O)c2ccc(Br)cc2OC[C@@H](Cc2ccccc2)N1Cc1cn(Cc2ccco2)nn1`: the activation was -0.61% (inactive).

Take `Cn1cccc1/C=N/NC(=O)c1ccc(OC(F)(F)C(F)F)cc1`: the activation was 8.72% (active).

As for `Cc1cc(Cl)ccc1C(=O)C1CCCN(C(=O)c2ccc3c(c2)OCO3)C1` (configuration not stated), the activation was 0.89% (inactive).

With `O=C(NCc1ccc(Cl)cc1)C1CCCN(c2nc3ccccc3o2)C1` (configuration not stated), the activation is -7.39% (inactive).

For the compound `COc1ccc(C)cc1NC(=O)c1cc(-c2ccccc2)nc2c1cnn2C(C)C`, the activation was -4.75% (inactive).
